# Test results reported in PubChem BioAssay.
# System: Plasmodium falciparum Sir2 (PF13_0152, Sir2A)
# Assay: pfSir2 binders on small-molecule microarrays, primary screen, biochemical, small-molecule microarray, 635 nm fluorescence (AID 1098);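 note: score merges spot fluorescence intensity with its signal-to-noise ratio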
# Details: small-molecule microarray binding, fluorescence 635 nm; higher = more signal
row,SMILES,composite z-score
1,O=C1C[C@@H](O)[C@@H](O)[C@@H]2[C@@H]3C(=O)N(c4ccc(F)cc4F)C(=O)[C@@H]3CC[C@H]12,0.88
2,Cc1cc(C)c(-c2cc([C@H](C)ON=C[C@@H](C)[C@H](OCc3ccccc3)C(C)C)on2)c(C)c1,-0.761
3,CCN1C(=O)[C@H]2[C@H]3[C@H](O)[C@H](O)CC(=NOCC=C(C)CCC=C(C)C)[C@@H]3CC[C@H]2C1=O,0.882
4,CC(CCC(=O)OC[C@H]1O[C@H](C#Cc2ccccc2)C=C[C@@H]1Oc1ccc(C)cc1)=NOC[C@@H](C)[C@H](OCc1ccccc1)C(C)C,-1.11
5,CCOC(=O)CCN1C(=O)[C@H]2[C@H]3[C@H](O)[C@H](O)CC(=NO[C@@H]4O[C@H](CO)[C@@H](O)[C@H](O)[C@H]4O)[C@H]3CC[C@H]2C1=O,0.29
6,CC1(C)O[C@H]2OC([C@H](O)CON3C(=O)c4ccccc4C3=O)[C@H](O)[C@H]2O1 (stereo not given in full),-0.0933
7,CC(CCN1CCc2nc(-c3ccccc3)c(-c3ccccc3)cc2C1)=NO[C@H](C)c1cn([C@H](CO)Cc2ccccc2)nn1,0.343
8,CON=C(C)CCN1CCCc2nc(C)c(C)cc21,0.858
9,CC(=O)OC[C@H]1O[C@@H](ON=C(C)CCC(=O)OC[C@H]2O[C@H](C#Cc3ccccc3)C=C[C@@H]2Oc2ccc(C)cc2)[C@H](OC(C)=O)[C@@H](OC(C)=O)[C@@H]1OC(C)=O,0.888
10,CCN1C(=O)[C@H]2[C@H]3[C@H](O)[C@H](O)CC(=NO[C@H](C)c4cn([C@H](CO)Cc5ccccc5)nn4)[C@@H]3CC[C@H]2C1=O,0.955
11,CC(=O)OC[C@H]1O[C@@H](ON=C(C)C)[C@H](OC(C)=O)[C@@H](OC(C)=O)[C@@H]1OC(C)=O,-0.745
12,CC(C)CON=C1C[C@@H](O)[C@@H](O)[C@@H]2[C@@H]3C(=O)N(c4ccc(F)cc4F)C(=O)[C@@H]3CC[C@@H]12,0.622
13,C=C(C)C(=O)OC[C@H]1CN2[C@@H](CC[C@@H](C)[C@@H]2c2ccc(Br)cc2)C(=O)O1,0.789
14,CC(CCN1CCCc2nc(C)c(C)cc21)=NOC[C@@H](O)COCc1ccco1,1.22
15,O=C1C=C[C@@H](O)[C@@H]2[C@@H]3C(=O)N(Cc4ccc5c(c4)OCO5)C(=O)[C@@H]3CC[C@@H]12,0.382
16,CC(C)(C)N1C(=O)[C@H]2[C@H]3[C@H](O)[C@H](O)CC(=NOC[C@@H](O)COCc4ccco4)[C@@H]3CC[C@H]2C1=O,0.34
17,C=CC[C@@H]1C=CC(ON=C(C)C)[C@@H](CO)O1 (stereo not given in full),0.24
18,CCC1=NOC(CCC2CC(OC(=O)NCc3cccc4c3OCO4)CC3(CCCC(COC(=O)NCCc4ccc(Cl)cc4)O3)O2)C1 (stereo not given),0.354
19,C#CCCCON=C1C[C@@H](O)[C@@H](O)[C@@H]2[C@@H]3C(=O)N(C4CCCCC4)C(=O)[C@@H]3CC[C@@H]12,0.369
20,CC(=O)OC[C@H]1O[C@H](CC=NOC[C@@H](O)COCc2ccco2)C=C[C@@H]1OC(C)=O,0.717
21,CC(C)=NOC(C)CN1CCCc2nc(C)c(C)cc21 (stereo not given),1.19
22,CCOC(=O)[C@H](Cc1ccccc1)NC(=O)CCC1CC(OC(=O)NCc2cccc3ccccc23)CC2(CCCC(COC(=O)NCC3CCCCC3)O2)O1 (stereo not given in full),0.889
23,O=C1C[C@H](c2ccccc2)[C@H](c2ccc(Br)cc2)O1,-0.159
24,COC(=O)[C@H](C)NC(=O)CCC1CC(OC(=O)NCCc2ccc(F)cc2)CC2(CCCC(COC(=O)NCC3CCCCC3)O2)O1 (stereo not given in full),0.662
25,CN1CCc2nc(-c3ccccc3)c(-c3ccccc3)cc2C1,-0.0565
26,CC#CCOCCC=C1c2ccccc2[C@@H](OC)[C@@H]1C,0.183
27,C#CCCCON=C1C[C@@H](O)[C@@H](O)[C@@H]2[C@@H]3C(=O)N(C[C@@H]4CCCO4)C(=O)[C@@H]3CC[C@H]12,0.407
28,O=C1[C@H]2[C@H]3[C@H](O)[C@H](O)CC(=NO[C@@H]4O[C@H](CO)[C@@H](O)[C@H](O)[C@H]4O)[C@H]3CC[C@H]2C(=O)N1c1ccc(F)cc1F,-0.134
29,CCCNC(=O)OC[C@H]1O[C@H](CCON=C2C[C@@H](O)[C@@H](O)[C@@H]3[C@@H]4C(=O)N(CC)C(=O)[C@@H]4CC[C@@H]23)C=C[C@@H]1Oc1ccc(OC)cc1,0.874
30,CC(C)=CCCC(C)=CCON=C1C[C@@H](O)[C@@H](O)[C@@H]2[C@@H]3C(=O)N(c4cccc(Oc5ccccc5)c4)C(=O)[C@@H]3CC[C@H]12,0.0643
